IL-2 act: IL-2 activation | IL-2 activation reporter assay, cell-based qHTS; stimulated with anti-CD3/CD4/CD28 beads; in transgenic mouse T cells | activation, % (series mostly up to about 46 µM) | hit rate 0.065% among 360,000 | AID 652025; in the data active means activation above about 50%; inconclusive means mostly about 30% to 49%
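EGFP and DsRed fluorescence is measured by plate cytometry in unstimulated transgenic mouse T cells exposed to compound for 60 minutes, then stimulated 18 hours at 37 degrees C with anti-CD3/anti-CD4 beads plus anti-CD28.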
ELG1 repair inh: inhibitors of ELG1-dependent DNA repair in HEK293T cells; HEK293T ELG1-luciferase reporter, luminescence, 16 h; DNA damage induced by 5-fluorouridine; Potency, µM (highest dose often 46.1 µM), usual class: inhibitors; hit rate 2.3% among 330,000; further: nearly all actives have a fitted effect of over 55% in size
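DMSO vehicle served as the neutral condition. Each well held 2,000 cells given 5-fluorouridine plus compound; after 16 hr at 37 °C/5% CO2, ONE-Glo was added and luciferase measured 30 min later.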
Nrf2 ARE act: activates Nrf2 signaling; hit rate 0.31% among 410,000; AREc32 ARE-luciferase reporter (MCF7-derived line), luminescence, 24 h; Potency, µM (series often up to 46.1 µM), actives largely listed as activators; further: nearly all actives have a fitted effect of over 65% in size
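Steps: seed AREc32_Fluc cells (1000/well, 5% FBS OPTI-MEM); incubate overnight at 37 deg C; add 23 nL compound; incubate 24 hr; add Steady-Glo; hold 30 min RT; read luminescence.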
BRCA1 expr up: increases BRCA1 expression. hit rate 1.1% among 380,000. AID 624202. MCF7-BRCA1-FFLuc reporter, luminescence, 48 h; response scale: scaled: vehicle 0%, 10 µM genistein 100%. Potency, µM (series often up to 46.1 µM), most hits filed as activators; further: nearly all actives have a fitted effect of over 80% in size
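MCF7 cells carrying a BRCA1-firefly luciferase reporter (2000 cells/well, phenol-red free MEM) were attached for 2 h at 37 °C, then given compounds for 48 h. Luminescence was read 15 min after luciferase reagent; activity normalized to genistein (10 microM) and DMSO.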
Large screens that a line does not name were inactive. This is a sample that favours compounds with a hit; in the whole collection about 3.1% have one here. Unless noted, the call rests on the fitted dose curve; in most records, active means well fitted curve in the direction sought with a large enough effect; inconclusive means small, poorly fitted or top-dose-only effect, or another doubt; inactive means no such curve, though single readings can be large; an effect the other way counts as inactive or inconclusive.

COc1cc(OC)c(OC)cc1/C=C1\CCC(C2CCCC2)C1=O (configuration not stated)	ELG1 repair inh 7.3µM
NC(=O)C1CCN(CC(=O)Nc2ccccc2C(=O)NC2CC2)CC1	none
Cc1cc(C)nc(Nc2ccc(C(=O)O)cc2)n1	ELG1 repair inh inconclusive, BRCA1 expr up 2.8µM
O=C(CCCSc1ccc(Cl)cc1)Nc1ccccc1O	ELG1 repair inh inconclusive, Nrf2 ARE act 14.1µM
COc1ccc(OC)c(NC(=O)CCn2c(=S)[nH]c3ccccc3c2=O)c1	none
Cc1ccc(C(=O)NC(=C(Cl)Cl)S(=O)(=O)c2ccc(C)cc2)cc1	Nrf2 ARE act 11µM
CCCC(=O)NC1CC(=O)N(c2ccc3c(c2)OCCO3)C1 (configuration not stated)	none (no result: IL-2 act, ELG1 repair inh, BRCA1 expr up)
CC(=O)Nc1ccc(C(=O)COC(=O)C2CC2C)c(F)c1 (configuration not stated)	ELG1 repair inh inconclusive, BRCA1 expr up 6.3µM
COC(=O)c1ccc(Cl)cc1NC(=O)N1CC=C(c2c[nH]c3ccccc23)CC1	none (no result: IL-2 act, ELG1 repair inh, BRCA1 expr up)
COc1cccc(CNC(=O)c2ccc(CS(=O)Cc3ccccc3Cl)o2)c1 (configuration not stated)	none (no result: ELG1 repair inh)
N#Cc1cccc(NC(=O)COc2ccc(-n3ccnc3)cc2)c1	ELG1 repair inh 13µM
O=C(CSCc1ccc(F)cc1)N1CCN(c2ccc(Cl)cc2)CC1	none (no result: IL-2 act, ELG1 repair inh, BRCA1 expr up)
COc1cccc(N=c2oc3cc(O)ccc3cc2C(=O)NCC2CCCO2)c1 (configuration not stated)	ELG1 repair inh 4.1µM
O=C(NCCCc1ccccc1)C1CCN(c2nnc(-n3cccc3)s2)CC1	none
Cc1cc(C)nc(NC(=O)/C=C/c2ccc(Cl)cc2Cl)c1	ELG1 repair inh inconclusive, BRCA1 expr up 6.3µM
COc1cc([N+](=O)[O-])ccc1NC(=O)NCC1CCN(Cc2ccc(Cl)cc2)CC1	ELG1 repair inh 23µM
Cc1cc(C)c(O)c(-c2cc(C(=O)Nc3ccc(S(=O)(=O)N4CCOCC4)cc3)[nH]n2)c1	ELG1 repair inh 21µM
Cc1cc(C)nc(NS(=O)(=O)c2ccc(NC(=O)c3nc(SC(C)C)ncc3Cl)cc2)n1	none (no result: IL-2 act, ELG1 repair inh, BRCA1 expr up)
COc1cc(-c2c(C#N)c(N)nc(SCc3ccncc3)c2C#N)cc(OC)c1OC	ELG1 repair inh 11.2µM
CC(=O)Nc1ccc(C(=O)COC(=O)c2cccs2)c(F)c1	ELG1 repair inh inconclusive, BRCA1 expr up 14µM
COC(=O)C1=C(c2ccccc2)c2ccccc2S(=O)(=O)N1CC(=O)Nc1cccc(C(C)=O)c1	none (no result: IL-2 act, ELG1 repair inh)
NC(COCc1ccccc1)c1csc(NC(=O)Nc2cccc(Cl)c2)n1 (configuration not stated)	none (no result: ELG1 repair inh)
CCC(=O)Nc1ccc(C(=O)Nc2cccc(C)n2)cc1	ELG1 repair inh inconclusive, BRCA1 expr up 2.5µM
O=C(CCn1c(=O)[nH]c2ccsc2c1=O)N1CCN(c2ccc([N+](=O)[O-])cc2)CC1	ELG1 repair inh 18µM
Cc1nnsc1C(=O)Nc1ccc(S(=O)(=O)N2CCCC(C)C2)cc1 (configuration not stated)	none
C/C(=N/NC(=O)c1cccc(N2CCCC2=O)c1)c1ccncc1	ELG1 repair inh inconclusive, BRCA1 expr up 8.9µM
CC1CCCC(C)N1C(=O)c1cc(-c2cccs2)on1 (configuration not stated)	ELG1 repair inh inconclusive, BRCA1 expr up 15.8µM
CCC(=O)Nc1cccc(-c2cc3ccccc3oc2=O)c1	ELG1 repair inh inconclusive, BRCA1 expr up 10µM
CC(=O)Nc1ccc(-c2csc(N/N=C(/C)c3ccccc3)n2)cc1	ELG1 repair inh 21µM
O=S(=O)(Nc1ccc(-c2nc3cccnc3s2)cc1)c1ccccc1F	ELG1 repair inh inconclusive, BRCA1 expr up 10µM
COc1cccc(S(=O)(=O)N2CCN(c3nc(-c4cccs4)nc4ccccc34)CC2)c1	none (no result: IL-2 act, ELG1 repair inh, Nrf2 ARE act)
COC(=O)c1ccc(N=Nc2ccccc2)cc1	ELG1 repair inh inconclusive, BRCA1 expr up 10µM
Cc1cc(=O)oc2cc(OCC(=O)N3CCN(C(=O)C4COc5ccccc5O4)CC3)c(Cl)cc12 (configuration not stated)	ELG1 repair inh inconclusive
O=C(COc1cccc(C(F)(F)F)c1)N1CCN(c2ccc(O)cc2)CC1	ELG1 repair inh 16µM
CC(=O)c1ccc(N2CCN(C(=O)c3n[nH]c4ccccc34)CC2)cc1	none
O=C(Nc1ccc(CN2CCOCC2)cc1)c1ccc(Br)o1	ELG1 repair inh inconclusive, BRCA1 expr up inconclusive
COc1ccccc1NC(=O)c1cc2ccc(O)cc2o/c1=N\O	none
COCCN1CCN(Cc2nc(Cc3ccc(OC)c(OC)c3)no2)CC1	none
COc1ccc(N(Cc2cccs2)C(=O)c2ccc(Br)o2)cc1	none (no result: IL-2 act, ELG1 repair inh, BRCA1 expr up)
Cc1nc(N2CCOCC2)c2c(C)c(C(=O)Nc3ccccc3C(F)(F)F)sc2n1	ELG1 repair inh 16.4µM
Cc1ccc2nc(-c3ccccc3)cc(C(=O)NNC(=O)c3csc(N4CCOCC4)n3)c2c1	ELG1 repair inh 6.5µM
COc1cc(SC)ccc1C(=O)Nc1cc(C)c(OCC(=O)N2CCOCC2)c(C)c1	ELG1 repair inh 14.6µM
Cc1ccc(-c2nn3c(-c4ccc(C)cc4)nnc3c3ccccc23)cc1	none (no result: IL-2 act, ELG1 repair inh, BRCA1 expr up)
O=C(NCc1ccccc1)c1ccc(CNS(=O)(=O)c2ccc(Br)cc2)cc1	none (no result: IL-2 act, ELG1 repair inh)
CCC(=O)Nc1cc(OC)c(NC(=O)c2ccccc2)cc1OC	none
CC(=O)Nc1ccc(/C(C)=N/Nc2nc(Nc3cccc4ccccc34)nc(N3CCOCC3)n2)cc1	ELG1 repair inh 7.31µM
COc1ccc(N(C)S(=O)(=O)c2cccc(C(=O)Nc3nnc(C)s3)c2)cc1	ELG1 repair inh inconclusive
CCOc1ccc(-c2cc(-c3nc(-c4ccc(C)cc4)no3)[nH]n2)cc1	none (no result: IL-2 act, ELG1 repair inh, BRCA1 expr up)
CCc1ccc(-n2nc(CO)c(C(=O)NCc3ccccn3)n2)cc1	none (no result: IL-2 act, ELG1 repair inh, BRCA1 expr up)
CCc1nc(Nc2ccc(N3CCN(C(C)=O)CC3)cc2)c2oc3ccccc3c2n1	ELG1 repair inh 9.2µM
Clc1ccc(/C=N/Nc2ccccn2)cc1	ELG1 repair inh inconclusive, Nrf2 ARE act inconclusive
O=C(Nc1ccc(Cc2ccncc2)cc1)c1ccc(Cl)c([N+](=O)[O-])c1	ELG1 repair inh inconclusive
CCCCn1c(N)c(N(CC(C)C)C(=O)c2ccc(-c3ccc(Cl)cc3)o2)c(=O)[nH]c1=O	ELG1 repair inh 15µM
O=C(/C=C/Nc1ccccc1)c1ccccc1	ELG1 repair inh inconclusive, Nrf2 ARE act 10µM, BRCA1 expr up inconclusive
Cc1ccc(NC(=S)N(CCCN(C)C)Cc2cc3cc4c(cc3[nH]c2=O)OCO4)cc1	none
CCOc1ccc(NC(=O)c2cc3c(C)nc4ccccc4c3o2)cc1	ELG1 repair inh 8.2µM
COc1ccccc1CNC(=O)c1ccccc1C(=O)NC(CC(C)C)C(=O)NCc1ccccc1OC (configuration not stated)	ELG1 repair inh 20.6µM
O=c1[nH]c(C2CCN(S(=O)(=O)c3ccc(S(=O)(=O)NC4CC4)cc3)CC2)nc2c1nnn2Cc1ccccc1	ELG1 repair inh 18µM
NC(=O)C1CCN(C(=O)COc2ccc3c(c2)oc(=O)c2ccccc23)CC1	none
CCOC(=O)c1ccc(N/C=C/C(=O)c2ccccc2)cc1	ELG1 repair inh inconclusive, BRCA1 expr up 13µM
Cc1cccc(NC(=O)C(=O)NCCc2sc(-c3ccccc3)nc2C)c1C	none (no result: IL-2 act, ELG1 repair inh)
